Results on 36 compounds are retold here after PubChem BioAssay (EPA / NIEHS).

Several values for one entry are separate records, joined by “and”; a condition that tells them apart may be missing. Equal values may be shown once. Activity calls are given as the source filed them. Rule for the calls: active = hit-call score of the fitted dose curve at least 0.9, where 1 is the maximum; inactive = score below 0.9.

One may read the AC50 as the concentration at which the activity in the assay is half-maximal.

The assay can be described thus: BSK_3C_TissueFactor: BioMAP Diversity Plus: 3C Assay for Tissue Factor Biomarker Activity (AID 2282997). The note with it: BioMAP 3C HUVEC, tissue factor biomarker readout; actives raise or lower the signal. As for the experimental part:
BSK_3C is a cell-based, multiplexed-readout assay that uses umbilical vein endothelium, a human vascular primary cell, with measurements taken at 24 hours after chemical dosing in a 96-well plate.BSK_3C_TissueFactor is an assay component measured in the BSK_3C assay. It measures Tissue Factor antibody related to regulation of gene expression using ELISA technology.Data from the assay component BSK_3C_TissueFactor was analyzed into 1 assay endpoint. This assay endpoint, BSK_3C_TissueFactor, was analyzed with bidirectional fitting relative to DMSO as the negative control and baseline of activity. Using a type of binding reporter, gain or loss-of-signal activity can be used to understand changes in the signaling as they relate to the gene F3. Furthermore, this assay endpoint can be referred to as a primary readout, because this assay has produced multiple assay endpoints where this one serves a signaling function. To generalize the intended target to other relatable targets, this assay endpoint is annotated to the cytokine intended target family, where the subfamily is coagulation factor.
The levels of cell surface (or secreted, indicated by the prefix "s") biomarker endpoints were measured by ELISA. Overt cytotoxicity to cells in confluent adherent cultures (all systems other than the BT system) was assessed by measuring total protein levels using sulforhodamine B (SRB) staining in parallel cultures at the time of biomarker measurements, indicated as SRB endpoints. For proliferation assays for adherent cell types, individual cell types are cultured at sub-confluence and relative cell numbers quantified by SRB staining at time points optimized for each system (48 h: 3C and CASM3C systems; 72 h: BT and HDF3CGF systems; 96 h: SAg system). SRB was performed by staining cells with 0.1% SRB after fixation with 10% TCA and reading wells at 560 nm.Viability and proliferation of PBMC (T cells) was quantified by Alamar Blue reduction for the SAg and BT systems. For PBMC viability (referred to as PBMC Cytotoxicity within the assay endpoint names), cells were plated (75,000/well in a 96-well plate) and then chemical samples added for 1 h before addition of activators, SEB and TSST-1 (20 ng/mL final concentration each). Cells were incubated for 90 h. Then, Alamar Blue (20 uL/well) (Invitrogen, Cat DAL1100) was added for 6 h, and the plates were read with a fluorescence microplate reader at 546/580 nm (excitation/emission). For PBMC proliferation, cells were plated and activated as above but incubated for only 16 h prior to addition of Alamar Blue. Plates were read after 6 h.
For the compound `CC(C)(c1cc(Br)c(OCCO)c(Br)c1)c1cc(Br)c(OCCO)c(Br)c1`, the AC50 is 16.2 µM (active).

In the case of `CCO[Si](C)(OCC)OCC`, the outcome was inactive.

`CCOc1nc(F)cc2nc(S(=O)(=O)Nc3c(Cl)cccc3C(=O)OC)nn12`: the result was inactive.

Take `CC1OC1C1CCC2(C)OC2C1` (stereo unspecified): the result was inactive.

Regarding `CCO[Si](CCCN=C=O)(OCC)OCC`, the outcome was inactive.

For the compound `S=C(NC1CCCCC1)NC1CCCCC1`, the outcome was inactive.

Turning to `O=C1CCCN1CCO`, the result was inactive.

As for `C=CC=CC=CCCCCC`, the result was inactive.

In the case of `c1ccc(-c2ccccn2)nc1`, the outcome was inactive.

For `CCCCCCCCc1ccc(Nc2ccc(CCCCCCCC)cc2)cc1`, the outcome was inactive.

Turning to `O=Nc1ccc(O)cc1`, the outcome was inactive.

As to `CN1C(=O)N(C)C(O)C1O` (stereo unspecified), the outcome was inactive.

In the case of `COCc1c(C(C)C)nc(C(C)C)c(/C=C/[C@@H](O)C[C@@H](O)CC(=O)O)c1-c1ccc(F)cc1`, the AC50 is 5.66 µM (active).

For the compound `Nc1ccc(N)c(Cl)c1`, the result was inactive.

With `COc1ccc2nc(N)sc2c1`, the result was inactive.

As to `N#[N+]c1ccc2c(S(=O)(=O)[O-])cccc2c1O`, the outcome was inactive.

For `C=CCOc1c(Br)cc(Br)cc1Br`, the AC50 is 13.7 µM (active).

As for `O=c1c2ccccc2oc2ccccc12`, the AC50 is 3.97 µM (active).

For the compound `CCCCC(CC)COCC1CO1` (stereo unspecified), the outcome was inactive.

With `CCCCNc1ccc(NCCCC)c2c1C(=O)c1ccccc1C2=O`, the outcome was inactive.

For `CCOC(=O)c1ccccc1C(=C1C=C(Br)C(=O)C(Br)=C1)c1cc(Br)c(O)c(Br)c1`, the AC50 is 18.6 µM (active) and 9.69 µM (active).

With `CCCCCCCCCCCCCCCC[N+](C)(C)CC`, the AC50 is 12.1 µM (active).

For the compound `C/C=C\C/C=C/CCCCCCCCOC(C)=O`, the AC50 is 9.54 µM (active).

For the compound `C#CC1(O)CC[C@H]2[C@@H]3CCC4=CCCC[C@@H]4[C@H]3CC[C@@]21C` (stereo partly specified), the half-maximal activity concentration (AC50) was 8.34 µM (active).

With `CC(C)C(=O)C(C)C`, the outcome was inactive.

In the case of `O=C(Nc1ccccc1SSc1ccccc1NC(=O)c1ccccc1)c1ccccc1`, the AC50 is 1.15 µM (active).

With `CCCCC(CC)COC(=O)c1ccccc1O` (stereo unspecified), the AC50 is 1.8 µM (active).

With `C=CCOCC(O)CCl` (stereo unspecified), the result was inactive.

`c1ccc2c(c1)ccc1cc3c(ccc4ccccc43)cc12`: the AC50 was 15 nM (active) and 41.3 nM (active).

For the compound `CCCCC/C=C\C/C=C\CCCCCCCC(=O)OC`, the half-maximal activity concentration (AC50) is 20 µM (active).

For the compound `C=CC(=O)OCC(Br)CBr` (stereo unspecified), the half-maximal activity concentration (AC50) was 20 µM (active).

With `c1ccc2c(c1)ccc1ncccc12`, the AC50 is 8 µM (active).

Consider `O=C(c1ccc(O)cc1)c1ccc(O)cc1O`, for which the result was inactive.

For the compound `O=C(Cl)c1cc(C(=O)Cl)cc(C(=O)Cl)c1`, the concentration at half-maximal activity (AC50) was 12.2 µM (active).

For the compound `C=C[Si](OC(C)=O)(OC(C)=O)OC(C)=O`, the outcome was inactive.

Turning to `CO[Si](OC)(OC)c1ccccc1`, the result was inactive.
